Reference: PubChem BioAssay (Tox21)
Inconclusive results are not listed. A call without a number means that no potency is given here. The source made the active and inactive calls. Calls come from the whole dose curve.

test: qHTS assay to identify small molecule agonists of the endoplasmic reticulum stress response signaling pathway - cell viability counter screen (AID 1159517); conditions: ESRE-bla HeLa viability, CellTiter-Glo luminescence, 5 h; series mostly up to 61 µM; note: nearly all actives have a fitted effect of over 50% in size
Text: U.S. Tox21 Program National Center for Advancing Translational Sciences [NCATS] NIH Chemical Genomics Center [NCGC] U.S. Environmental Protection Agency [EPA] National Institutes of Environmental Health Sciences [NIEHS] National Toxicology Program [NTP] U.S. Food and Drug Administration [FDA] Tox21 Assay Overview: Endoplasmic Reticulum (ER) plays an important role in cellular signaling, protein folding/maturation, stress response, lipid biosynthesis, calcium storage and release etc. Under stress conditions, proteins in ER misfold or unfold, and leading to the expression of ER stress responsive genes. ER stress has been associated with a variety of pathophysiological conditions such as cancer, inflammation, neurodegenerative diseases, diabetes, ischemic heart disease etc. To identify the compounds that induce ER stress response, an ER stress reporter cell line, CellSensor ESRE-bla HeLa (Life Technologies, Carlsbad, CA) containing a beta-lactamase reporter gene under control of the Endoplasmic reticulum Stress Response Element (ESRE) was used to screen Tox21 10K compound library. The cytotoxicity of the Tox21 compound library against the ESRE-bla HeLa cell line was tested in parallel by measuring cell viability using the CellTiter-Glo assay in the same wells.
Tox21 Assay Protocol Summary: ESRE-bla HeLa cells were dispensed at 1,500 cells/6 uL of assay medium per well into black wall/clear-bottom 1536-well plates using a Multidrop Combi (ThermoFisher Scientific, Waltham, MA) dispenser. After the assay plates were incubated at 37 C and 5% CO2 for an overnight, 23 nL of compounds dissolved in DMSO, positive controls or DMSO only was transferred to the assay plate by a Pintool station (Kalypsys, San Diego, CA). The assay plates were incubated at 37 C and 5% CO2 for 5 hr. One uL of LiveBLAzer B/G FRET substrate (Life Technologies) was added using a FRD (Flying Reagent Dispenser, Aurora Discovery, San Diego, CA) and the plates were incubated at room temperature for 2 hr. Fluorescence intensity (405 nm excitation, 460 nm and 530 nm emissions) was measured using an Envision plate reader (PerkinElmer, Shelton, CT). For cytotoxicity, 4 ul/well of CellTiter-Glo reagent was added into the assay plates using an FRD. After 30 min incubation at room temperature, the luminescence intensity was measured using a ViewLux plate reader (PerkinElmer).
Potency is the fitted concentration of half-maximal effect.

SMILES | Potency
O=C(CCc1ccc(O)cc1)c1c(O)cc(O)cc1O | inactive
c1ccc2c(c1)CCc1ccccc1N2 | inactive
Oc1cccc(O)c1O | inactive
CCCCCCC(C)(C)C(=O)O | inactive
C=C/C(C)=C/C/C=C(\C)CCC=C(C)C | inactive
CC(CCC(=O)O)C(=O)O (stereo not given) | inactive
Oc1cc2c(cc1O)[C@H]1c3ccc(O)c(O)c3OC[C@@]1(O)C2 | inactive
CC(=O)Oc1ccc([N+](=O)[O-])cc1CCl | inactive
CCOc1cccc(-n2cc(C(=O)N3CCN(c4cc(C(=O)O)c5ccccc5c4)CC3)nc2-c2ccc(C)cc2)c1 | inactive
Cc1ccccc1N=C(N)Nc1ccccc1C | inactive
CCCCCCCC/C=C\CCCCCCCCCCCC(=O)O | inactive
CC(C)COCC(CN(Cc1ccccc1)c1ccccc1)N1CCCC1 (stereo not given) | inactive
CCC(OCCCOC)OC(C)=O (stereo not given) | inactive
CN1CCCN=C1COC(=O)C(O)(c1ccccc1)C1CCCCC1 (stereo not given) | inactive
Nc1cccc2c1CN(C1CCC(=O)NC1=O)C2=O (stereo not given) | inactive
O=C=Nc1cccc(C(F)(F)F)c1 | inactive
CCCCCC#CC(=O)OC | inactive
CCC(C)COC(=O)CC(C)C (stereo not given) | inactive
CC(C)=CCC/C(C)=C/CC/C(C)=C/CCC(=O)OC/C=C(\C)CCC=C(C)C | inactive
CCC1CO1 (stereo not given) | inactive

SMILES | Potency
CCCCOc1ccc(OCCCN2CCOCC2)cc1 | inactive
Cc1ccc(Cl)c(Nc2ccccc2C(=O)O)c1Cl | inactive
NC1[C@H]2CN(c3nc4c(cc3F)c(=O)c(C(=O)O)cn4-c3ccc(F)cc3F)C[C@@H]12 (stereo not given in full) | inactive
Cc1cc(C)c(N)cc1C | inactive
O=Cc1c2ccccc2c(Cl)c2ccccc12 | inactive
CCOC(=O)c1ccc(C#Cc2ccc3c(c2)C(C)(C)CCS3)nc1 | inactive
O=C(O)CCCCCCCCCCCBr | inactive
Nc1nnc(-c2ccc([N+](=O)[O-])o2)o1 | inactive
C1C[C@@H]2[C@H]3CC[C@H](C3)[C@@H]2C1 | inactive
Cc1cccc(O)c1N | inactive
CS(=O)(=O)c1ccc(-c2cn3ccccc3n2)cc1 | 23.9 µM (active)
CNC(=O)c1cnn(-c2nc(N)c3ncn([C@@H]4O[C@H](CO)[C@@H](O)[C@H]4O)c3n2)c1 | inactive
Nc1ncnc2c1ncn2[C@H]1CC[C@@H](CO)O1 | inactive
CCOC(=O)C1=C(C)NC(C)=C(C(=O)OC)C1c1cccc(Cl)c1Cl (stereo not given) | inactive
Cc1ccc2c(Br)cc(Br)c(O)c2n1 | inactive
CCOC(=O)c1ccc(O)c(O)c1 | inactive
CC(C)Nc1cccnc1N1CCN(C(=O)c2cc3cc(NS(C)(=O)=O)ccc3[nH]2)CC1 | inactive
C[C@@H](CN(C)C)CN1c2ccccc2Sc2ccccc21 | inactive
CC(C)=CC(=O)C=C(C)C | inactive
O=c1c(O)c(-c2ccc(O)cc2)oc2cc(O)cc(O)c12 | inactive
